# Values joined by “and” are separate entries in the source; they are usually repeats but may differ in a detail not shown here. Identical values can stand only once.
# Biological target: Bromodomain-containing protein 4 (Homo sapiens) (UniProt O60885)
# Settings: Compound concentration 20.0 uM, Protein concentration 2.0 uM, Result type QC Liability
row,SMILES,ΔTm
1,Cc1ccc2c(NS(=O)(=O)c3ccccc3Cl)cccc2c1Oc1ncccc1-c1ccnc(N[C@H]2CCCNC2)n1,0.99 °C
2,COc1cc(-c2cncc(-c3ccc(N4CCN(C(C)C)CC4)cc3)c2C)cc(F)c1C(N)=O,-2.5 °C
3,C[C@@H](COCCC(=O)N1CCN(c2ncc(C(F)(F)F)cn2)CC1)Nc1cn[nH]c(=O)c1C(F)(F)F,-1.99 °C
4,Nc1ncc2c(n1)-c1c([nH]c3ccc(C4=CCOCC4)cc13)CCC2,-0.2 °C
5,Cc1ncsc1-c1ccc(CNC(=O)[C@@H]2C[C@@H](O)CN2C(=O)[C@@H](NC(=O)CCCCNC(=O)c2ccc(-c3ccc(N4CCN(C)CC4)c(NC(=O)c4c[nH]c(=O)cc4C(F)(F)F)c3)cc2)C(C)(C)C)cc1,-6.12 °C
6,Cc1cc(-c2cc3ncccc3c(OC[C@H]3CCCNC3)n2)ccc1N(C)C,-2.56 °C
7,Cc1nc(-c2ccc(C(F)(F)F)cc2)sc1C(=O)NCc1ccc(OC(C)(C)C(=O)O)cc1,-2.8 °C
8,CNC(=O)c1ccc2c(c1)NC(=O)/C2=C(\Nc1ccc(CN2CCCCC2)cc1)c1ccccc1,-3.03 °C
9,CCCCCCC(Sc1nc(Cl)cc(NCc2ccc(-c3ccccc3)cc2)n1)C(=O)O (centres undefined),-1.48 °C
10,N=C(N)Nc1cc(C2CCNCC2)cc(C(F)(F)F)c1,-0.1 °C
11,CCS(=O)(=O)c1ccc(OC)c(Nc2ncc(-c3cccc(F)c3)o2)c1,-2.4 °C
12,CC(F)(F)CN1C(=O)c2[nH]nc(-c3cccc4[nH]c(=O)oc34)c2C1c1ccc(Oc2cc(C(F)(F)F)cc(C(F)(F)F)c2)cc1 (centres undefined),-1.07 °C
13,NC(=O)OC[C@H](NC(=O)Cn1nc(-c2ccc(Cl)cc2)n(C[C@H](O)C(F)(F)F)c1=O)c1cccc(C(F)(F)F)c1,0.39 °C
14,COc1cc(Oc2nc(-c3ccc(NC(=O)C4CCOC4)cc3)nn3c(C)nc(C)c23)cc(OC)c1OC (centres undefined),-1.75 °C
15,Cc1cnc(-c2cnc(NCCNc3ccc(C#N)cn3)nc2-c2ccc(Cl)cc2Cl)[nH]1,-2.28 °C
16,O=C(Cc1ccccc1[N+](=O)[O-])Nc1ccc(-c2ccc(C(O)(C(F)(F)F)C(F)(F)F)cc2F)cc1,-0.72 °C
17,Cc1cc(OC2CCS(=O)(=O)CC2)cc(C)c1-c1cccc(COc2ccc(C(=O)O)c(F)c2)c1,-3.26 °C
18,CCC(F)(F)c1cc(N2CCC(S(C)(=O)=O)CC2)nc2sc(C(N)=O)c(N)c12,-3.68 °C and -1.82 °C and -0.22 °C
19,CC(C)(C)c1cc(NC(=O)c2csc(Nc3ccc(Cl)cc3)n2)no1,-0.97 °C
20,NC(=O)c1sc2nc(N3CCC(NC[C@H](O)c4ccccn4)CC3)cc(C(F)(F)F)c2c1N,-3.3 °C

row,SMILES,ΔTm
1,CC(C)(C)OC(=O)CN(Cc1ccc(Cl)cc1)Cc1ccc([N+](=O)[O-])s1,-2.44 °C
2,C=CC(=O)Nc1cccc(C(=O)Nc2ccc(Nc3cc(-c4c(-c5ccc(F)cc5)nc(SC)n4C)ccn3)cc2)c1,-0.7 °C
3,Cc1nn(C)c(COc2ccc(N3CCN(S(=O)(=O)N(C)C)CC3)cc2)c1-c1cccc2c(CCCOc3cccc4ccccc34)c(C(=O)O)n(CCN3CCOCC3)c12,-12.6 °C
4,CCN(CC)C/C=C/C(=O)Nc1cc2c(Nc3ccc(F)c(Cl)c3)ncnc2cc1OCC1CC1,-1.26 °C
5,COc1cc(-c2cn[nH]c2)ccc1C(=O)Nc1ccc2c(c1)CCNCC2,-1.67 °C
6,O=C(O)Cc1ccc(CCNS(=O)(=O)c2ccc(Cl)cc2)cc1,-1.74 °C
7,CCc1c(-c2ccc3[nH]ncc3c2)cnc(N)c1-c1ccc(O)cc1,-1.17 °C
8,Cn1cc(-c2cnc3ccc4ccc(CS(=O)(=O)NCc5ccccn5)cc4c(=O)c3c2)cn1,-1.72 °C
9,O=C(NCCN1CCOCC1)c1ccc2nn(CCOc3ccc(Cl)cc3)cc2c1,0.04 °C
10,O=C(O)C[C@H]1CCn2c1c(Sc1ccc(Cl)cc1)c1ccc(F)cc12,0 °C
11,COCCN(C)c1ccc(NC(=O)/C=C(\C)c2ccc3ccccc3c2)c(C(=O)O)c1,-1.96 °C
12,O=C(Nc1ccc(N2CCC(C(=O)N3CCOCC3)CC2)cc1)c1cnc(Oc2ccccc2)nc1,-0.8 °C
13,COc1ccc(C(=O)N[C@H](C)c2cccc(C(=O)Nc3nc4c(s3)CN(C)CC4)c2)cc1C,-1.18 °C
14,Cc1cc(-c2ccnc(Nc3cnn(C)c3)n2)ccc1CNC(=O)N1CC(OC(C)C)C1,-2.36 °C
15,CS(=O)(=O)c1cc(C2(NC(=O)c3cncc4c3cnn4-c3ccc(F)cc3)CC2)ccn1,-1.64 °C
16,CC#CCC(C)[C@H](O)/C=C/[C@@H]1[C@H]2C/C(=C/CCCC(=O)O)C[C@H]2C[C@H]1O (some centres undefined),-2.19 °C
17,O=C(N[C@H](Cc1ccccc1)C(=O)O)c1cccc(OCc2cccnc2)c1,-1.53 °C
18,CC(C)(C)c1cnc(CSc2cnc(NC(=O)C3CCNCC3)s2)o1,0.24 °C
19,NCCCc1c(C(=O)O)[nH]c2ccc(C(=O)Nc3ccccc3)cc12,-2.73 °C

# From ChEMBL document CHEMBL5308504, “Tm Shift (DSF) assay results for EUbOPEN Chemogenomics Library” (2023)
